We go through 7 compounds from PubChem BioAssay (Tox21).

Experiment [1] can be described thus: qHTS assay for small molecules that induce genotoxicity in human embryonic kidney cells expressing luciferase-tagged ATAD5 (AID 651632). Further: nearly all actives have a fitted effect of over 15% in size. In outline: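 ATAD5-luc HEK293T, 2,000 cells/well; cpd or DMSO pin-transferred; 16 hr, 37C/5% CO2; Amplite 30 min RT; luminescence.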
For orientation: Quantitative high-throughput screening tests each substance at several concentrations.

A short description of experiment [2]: qHTS assay for small molecule disruptors of the mitochondrial membrane potential (AID 720635). Further: potency means the concentration at half of the fitted maximal effect. In outline: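 HepG2 cells exposed to compound 1 hr at 37C, then Mito-MPS dye 30 min. Ratio read of aggregate (540/590 nm) versus monomer (490/535 nm) fluorescence.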
A short description of experiment [3]: qHTS assay to test for compound auto fluorescence at 590 nm (red) in HepG2 cells (AID 720674). An outline of the steps: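 HepG2 cells, 2,000 per well in MEM with 10% FBS, attached overnight at 37 C, then got 23 nL compound or DMSO. After 1 hr at 37 C, 5% CO2, red fluorescence was read at 540/590 nm against Rose Bengal sodium as reference.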
The nature of experiment [4]: qHTS assay to test for compound auto fluorescence at 535 nm (green) in HepG2 cells (AID 720675).
Experiment [5] in a line: qHTS assay to test for compound auto fluorescence at 460 nm (blue) in HEK293 cells (AID 720678). In outline:
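HEK293 cells (2,000/well, medium with 10% dialyzed FBS) attached 4-5 hr, then exposed to compound overnight at 37C, 5% CO2. Blue fluorescence read at 405/460 nm, with triamterene as reference fluorophore.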

Experiment [6] is described as follows: qHTS assay to test for compound auto fluorescence at 590 nm (red) in HEK293 cells (AID 720679). In outline:
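HEK293 cells (2,000/well, 10% dialyzed FBS) attached 4-5 hr, then dosed with compound or DMSO and incubated overnight at 37C, 5% CO2. Red fluorescence read at 540/590 nm, Rose Bengal sodium as reference fluorophore.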

A short description of experiment [7]: qHTS assay to test for compound auto fluorescence at 535 nm (green) in HEK293 cells (AID 720680).
A short description of experiment [8]: qHTS assay to test for compound auto fluorescence at 535 nm (green) in HEK293 cell free culture (AID 720682). In outline:
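Green-label autofluorescence (485 nm excitation, 535 nm emission) measured on compound added to cell-free culture medium (DMEM, 10% FBS). Output is expressed relative to fluorescein.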

Experiment [9] in a line: qHTS assay to test for compound auto fluorescence at 590 nm (red) in HEK293 cell free culture (AID 720683). An outline of the steps: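 Cell-free wells of DMEM with 10% FBS received compound, and intrinsic fluorescence was read at excitation/emission 540/590 nm. Values expressed as equivalence to Rose Bengal sodium.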
A short description of experiment [10]: qHTS assay to test for compound auto fluorescence at 590 nm (red) in HepG2 cell free culture (AID 720684). An outline of the steps: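 Compound was pinned into wells holding MEM with 10% FBS and no cells, and red fluorescence was read at Ex/Em 540/590 nm. Signal is expressed as auto fluorescence equivalency relative to Rose Bengal sodium.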
A short description of experiment [11]: qHTS assay to test for compound auto fluorescence at 460 nm (blue) in HepG2 cell free culture (AID 720685). An outline of the steps:
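Compound (23 nL) or DMSO pinned into cell-free MEM with 10% FBS; blue fluorescence read at 405/460 nm excitation/emission, expressed as auto-fluorescence equivalency to triamterene.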

The nature of experiment [12]: qHTS assay to test for compound auto fluorescence at 535 nm (green) in HepG2 cell free culture (AID 720686).
Experiment [13] can be described thus: qHTS assay to test for compound auto fluorescence at 460 nm (blue) in HepG2 cells (AID 720687). An outline of the steps: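 HepG2 cells in MEM with 10% FBS, attached overnight at 37 C, were exposed to compound or DMSO for 1 hr at 37 C, 5% CO2. Blue fluorescence was read at 405/460 nm, with triamterene as reference fluorophore.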
Experiment [14] concerns the target Glucocorticoid receptor (Homo sapiens) (UniProt P04150). In words: qHTS assay to identify small molecule agonists of the glucocorticoid receptor (GR) signaling pathway (AID 720691; active means well fitted activation curve with a large enough effect in the signal ratio in the repeat runs, not every such curve was filed as active; the % refers to the signal ratio). In outline: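 Fluorescence intensity from LiveBLAzer B/G FRET substrate (2 h, room temperature) reports beta-lactamase expression driven by the glucocorticoid response element in GR-bla HeLa cells after 18 h compound exposure at 37 C.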

For experiment [15] the target is unchanged. In words: qHTS assay to identify small molecule antagonists of the glucocorticoid receptor (GR) signaling pathway (AID 720692; active means well fitted inhibition curve with a large enough effect in the signal ratio in the repeat runs, not every such curve was filed as active; the % refers to the signal ratio; further: potency means the concentration at half of the fitted maximal effect). An outline of the steps:
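HeLa GR-bla cells; cmpd + dex 5 nM final, 18 h 37 C; LiveBLAzer B/G FRET substrate 2 h RT; fluorescence intensity read. Antagonist mode, qHTS.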

A short description of experiment [16]: qHTS assay for small molecule agonists of the p53 signaling pathway - cell viability (AID 651633; calls by dose curve; further: nearly all actives have a fitted effect of over 30% in size; further: potency means the concentration at half of the fitted maximal effect). In outline: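 p53RE-bla cells were treated with compound for 16 hours at 37 C. Cytotoxicity was then measured as CellTiter-Glo luminescence after 30 min at room temperature.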
A short description of experiment [17]: qHTS assay for small molecules that induce genotoxicity in human embryonic kidney cells expressing luciferase-tagged ATAD5 - cell viability (AID 651634; calls by dose curve; further: nearly all actives have a fitted effect of over 25% in size; further: potency means the concentration at half of the fitted maximal effect). In outline:
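Fluorescence from CellTiter-Fluor, reporting protease activity within live cells, served as the viability read-out. HEK293T cells carrying luciferase-tagged ATAD5 had been treated with compound for 15.5 hr at 37C.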

Experiment [18] in a line: qHTS assay to test for compound auto fluorescence at 460 nm (blue) in HEK293 cell free culture (AID 720681). In outline: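 Compounds were added to cell-free DMEM with 10% FBS and fluorescence read directly. The blue channel used 405 nm excitation and 460 nm emission, with triamterene as the reference fluorophore.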
Experiment [19] is described as follows: qHTS assay for small molecule disruptors of the mitochondrial membrane potential - cell viability (AID 720634; calls by dose curve; further: potency means the concentration at half of the fitted maximal effect; nearly all actives have a fitted effect of over 20% in size). An outline of the steps:
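Cells: HepG2, 2,000/well, attached overnight. Compound 1 hr, 37 C/5% CO2. +m-MPI dye, +CellTiter-Glo 30 min RT. Readout: luminescence (ATP).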

Each structure is given as a SMILES string. Where “and” joins values, the source holds several entries; their conditions need not be identical. Identical values can stand only once. A number with no mark means an inactive call. Results filed as inconclusive are left out. Calls of active or inactive are those of the source. Unless noted, the call rests on the fitted dose curve; in most records, active means well fitted curve in the direction sought with a large enough effect in the repeat runs; inconclusive means weak or mixed curves; inactive means no such curve, though single readings can be large; an effect the other way counts as inactive or inconclusive.

Glucocorticoid receptor (Homo sapiens), sequence (P04150 whole entry, looked up): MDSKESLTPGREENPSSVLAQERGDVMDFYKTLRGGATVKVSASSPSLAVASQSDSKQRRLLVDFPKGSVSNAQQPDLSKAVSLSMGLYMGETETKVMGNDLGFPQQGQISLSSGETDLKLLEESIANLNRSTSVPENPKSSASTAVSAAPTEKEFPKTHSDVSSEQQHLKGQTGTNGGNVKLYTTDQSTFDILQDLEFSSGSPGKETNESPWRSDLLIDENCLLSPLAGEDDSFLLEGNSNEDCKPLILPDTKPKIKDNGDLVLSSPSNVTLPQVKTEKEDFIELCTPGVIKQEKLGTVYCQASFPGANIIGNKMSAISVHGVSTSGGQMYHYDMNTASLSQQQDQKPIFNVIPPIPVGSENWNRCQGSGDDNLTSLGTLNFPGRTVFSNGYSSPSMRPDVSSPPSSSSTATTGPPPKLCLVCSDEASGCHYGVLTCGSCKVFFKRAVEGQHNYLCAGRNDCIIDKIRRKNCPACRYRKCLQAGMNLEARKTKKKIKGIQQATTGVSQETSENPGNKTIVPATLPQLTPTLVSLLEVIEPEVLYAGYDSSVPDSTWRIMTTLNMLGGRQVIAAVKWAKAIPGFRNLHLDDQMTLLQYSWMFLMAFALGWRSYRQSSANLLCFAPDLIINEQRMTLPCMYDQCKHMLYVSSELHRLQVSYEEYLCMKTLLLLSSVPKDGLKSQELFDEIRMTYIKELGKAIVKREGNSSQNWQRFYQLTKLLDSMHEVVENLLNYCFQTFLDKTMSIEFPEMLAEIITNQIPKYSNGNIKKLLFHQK

As to `CC(C)(C)C(O)/C(=C\c1ccc(Cl)cc1Cl)n1cncn1` (configuration not stated), the Potency entry in [1], in experiment [5], in experiment [11], in [13] and in [14] was “inactive” each time. For the same compound, the Potency in experiment [2] is 10.4 µM (active); in experiment [15], 59.3 µM (active). Further, the call in experiment [3], in [4], in [6], in [7], in experiment [8] and in experiment [9] was inactive. The compound was classed as inactive in experiment [10] and in experiment [12].
With `CC(=O)[O-].CC(=O)[O-].[Hg+2]`, the Potency is 1.93 µM (active) in experiment [16] and 54.5 µM (active) in experiment [17]. For the same compound, the result in experiment [3], in experiment [4], in experiment [6], in [7], in experiment [8] and in experiment [9] was inactive. Also, the compound was classed as inactive in experiment [10] and in experiment [12]. The Potency result in experiment [5], in experiment [18] and in [13] was “inactive” each time.
Turning to `CN(C)c1ccc(N=Nc2ccccc2)cc1`, the Potency result in experiment [16], in experiment [5], in [18], in [11], in [13] and in experiment [14] was “inactive” throughout. Further, in experiment [15], the Potency entry was “inactive”. Further, the Potency in experiment [17] was 68.7 µM (active); in [19], 48.6 µM (active). The outcome in [3], in experiment [4], in experiment [6], in [7], in [9] and in experiment [10] was inactive. Further, the call in experiment [12] was inactive.
For the compound `Nc1ccccc1C(=O)OC/C=C/c1ccccc1`, the Potency result in experiment [1], in experiment [5], in [11], in experiment [13], in experiment [14] and in experiment [15] was “inactive” in each case. For the same compound, the Potency in experiment [2] is 19.4 µM (active). In addition, the result in experiment [3], in [4], in experiment [6], in experiment [7], in [8] and in experiment [9] was inactive. The compound was classed as inactive in experiment [10] and in experiment [12].
Turning to `C[C@H]1CC[C@@H]2[C@@H](C)[C@H]3[C@H](C[C@H]4[C@@H]5CC=C6CC(O[C@@H]7O[C@H](CO)[C@H](O)[C@H](O[C@@H]8O[C@H](CO)[C@@H](O)[C@H](O)[C@H]8O)[C@H]7O[C@H]7O[C@@H](C)[C@H](O)[C@@H](O)[C@H]7O)CC[C@]6(C)[C@H]5CC[C@]34C)N2C1` (some centres not stated), the Potency in experiment [17] was 26.6 µM (active) and 63.1 µM (active); in experiment [19] it was 18.8 µM (active) and 70.8 µM (active); in experiment [2], 18.8 µM (active) and 35.5 µM (active). Besides, the compound was called inactive in experiment [3], in experiment [4], in experiment [6], in experiment [7], in experiment [8] and in [9]. Also, the call in experiment [10] and in [12] was inactive. The Potency result in experiment [5], in [11], in [13], in experiment [14] and in experiment [15] was “inactive” throughout.
For the compound `ClC1=C(Cl)[C@]2(Cl)[C@H]3[C@H]([C@H]4C=C[C@H]3C4)[C@@]1(Cl)C2(Cl)Cl`, the Potency entry in [1], in experiment [5], in experiment [18], in [11], in [13] and in experiment [14] was “inactive” in each case. In addition, the Potency is 43.3 µM (active) in experiment [2] and 49 µM (active) in experiment [15]. In addition, the call in [3], in experiment [4], in [6], in [7], in experiment [8] and in experiment [9] was inactive. Moreover, the outcome in experiment [10] and in experiment [12] was inactive.
As to `O=C/C(Cl)=C(/Cl)C(=O)O`, the Potency entry in experiment [16], in [17], in experiment [5], in experiment [11] and in experiment [13] was “inactive” each time. In addition, the Potency was 61.1 µM (active) in [19]; 24.3 µM (active) and 38.6 µM (active) in experiment [2]; 48.9 µM (active) and 49 µM (active) in experiment [15]. The compound was called inactive in experiment [3], in [4], in experiment [6], in experiment [7], in experiment [8] and in experiment [9]. Besides, the outcome in [10] and in experiment [12] was inactive.
